Test results from PubChem BioAssay.

Each compound was assayed against Voltage-gated potassium channel subunit beta-2 (Rattus norvegicus) (UniProt P62483) (assay: KvBeta positive modulators, primary screen, biochemical, NADPH fluorescence (AID 623;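 note: fluorescence intensity change per second fitted from 20 to 320 s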)). Conditions: Recombinant KvBeta, NADPH fluorescence decrease slope, 10 min; at 10 µM; hits give low values.
Sequence of Voltage-gated potassium channel subunit beta-2 (Rattus norvegicus) (P62483 whole entry, looked up): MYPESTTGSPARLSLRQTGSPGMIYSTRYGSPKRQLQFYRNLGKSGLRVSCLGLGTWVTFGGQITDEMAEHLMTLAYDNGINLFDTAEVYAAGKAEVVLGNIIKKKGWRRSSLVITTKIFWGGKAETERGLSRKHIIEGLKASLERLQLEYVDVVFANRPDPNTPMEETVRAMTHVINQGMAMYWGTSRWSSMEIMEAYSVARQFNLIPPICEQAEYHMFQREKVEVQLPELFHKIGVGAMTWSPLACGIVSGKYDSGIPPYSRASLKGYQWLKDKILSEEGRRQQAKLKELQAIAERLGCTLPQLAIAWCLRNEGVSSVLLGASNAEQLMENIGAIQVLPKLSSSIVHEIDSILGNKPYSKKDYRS

NADPH fluorescence slope, inactive:
C/C(Nc1cccc(F)c1)=C(/C#N)C(N)=O -3.8e-05
Cc1cc(C(F)(F)F)nc(SCC(=O)NC2=NC(=O)C(C)S2)n1 (stereo not given) -1.9e-05
Cn1c(CCNC(=O)c2ccco2)nc2cc(NC(=O)C3CCCCC3)ccc21 -0.000205
Cc1nn(C(=O)c2ccc3c(c2)OCO3)c(N)c1-c1ccccc1 1.4e-05
Cc1c(C)[n+](=O)c2c(n1[O-])CCCCC2 -4.7e-05
Cc1cc(C(=O)CSc2nc3ccccc3[nH]2)c(C)n1C -5.2e-05
COc1ccc(C(=O)NCCn2ccc3ccccc32)c(OC)c1 6.8e-06
O=C(CCSc1nccn1Cc1ccccc1)N1CCOCC1 -5.2e-05
c1ccc(Cn2nnc3c(N4CCCCCC4)ncnc32)cc1 -2.5e-05
O=C(Nc1ccc(NC(=O)c2ccco2)nc1)c1cccnc1 -2.2e-05
COc1ccc(-c2noc(COc3ccc(C)c(C)c3)n2)cc1OC -6.4e-05
Nc1ncnc(Nc2ccccc2C(F)(F)F)n1 4.7e-05
O=C(COc1ccccc1Cl)NCc1ccco1 -3e-05
COC(=O)c1ccccc1NC1c2ccccc2C(=O)N1c1cccnc1 (stereo not given) -4.7e-05
Cc1ccc2cc(C#N)c(NCCCNC(=O)C3CCCO3)nc2c1 (stereo not given) -9.9e-05
Cc1nnc(NC(=O)c2ccco2)s1 -3.3e-05
CCCCC(CC)CNC(=O)C1CCCN(S(=O)(=O)c2cnc[nH]2)C1 (stereo not given) -1.6e-05
CC(C)CNC(=O)c1ccccc1NC(=O)c1ccc(CN2CCOCC2)cc1 -5.1e-05
O=C(NCC(c1cccnc1)N1CCN(c2ccc(F)cc2)CC1)c1ccc(F)cc1 (stereo not given) -4.6e-05
CCOC(=O)N1CCN(C(=O)COc2ccc(S(=O)(=O)NC3CCCCC3)cc2C)CC1 -4.2e-05
O=C(OCC#CCSc1nc2ccccc2s1)c1ccco1 2.6e-05
COC(=O)c1cccc(NC(=O)CSc2nnc(COc3ccc(C#N)cc3)n2-c2ccccc2)c1 4.9e-05
Cc1ccc2c(c1)C(O)(CC(=O)c1ccc3c(c1)OCO3)C(=O)N2 (stereo not given) -5e-05
Cc1ccc(NCC(O)C(O)C(O)CO)cc1C (stereo not given) 5.8e-07
CCCc1nc(NCc2ccncc2)c2nnn(Cc3ccccc3F)c2n1 -0.000136
CCCC1c2ccc(C)n2CCN1C(=O)Nc1ccccc1Cl (stereo not given) 2.7e-05
CCCCC(O)(C(NC=O)C(=O)OC)C(F)(F)F (stereo not given) 9.5e-07
O=C1c2ccccc2C(Nc2cccnc2)N1Cc1ccccc1Cl (stereo not given) -4.2e-05
CC(Sc1nnnn1C)C(=O)Nc1ccc(Oc2ccccc2)cc1 (stereo not given) -2.8e-05
COc1ccccc1NC(=O)CSc1nnnn1-c1ccc2c(c1)OCO2 3.9e-05
COc1ccc(C(=O)N2CCSC2=S)cc1OC -2.6e-05
CCN(Cc1ccccc1)C(c1ccncc1)c1nnnn1C(C)(C)C (stereo not given) -3.2e-05
CC(C)CCNC(=O)C1CCN(C(=O)N(C)C)CC1 -4.6e-05
CN1CCN(CC(=O)N2c3ccccc3C(C)(c3ccccc3)CC2(C)C)CC1 (stereo not given) -6.8e-07
O=C(Nc1ccccc1N1CCOCC1)c1ccc2ccccc2n1 -4.7e-05
CCOC(=O)N1CCN(c2cc(=O)n(-c3ccccc3Cl)c(=O)[nH]2)CC1 -4.3e-05
COCCN1CCN(c2c(C)c(C)nc3cc(-c4cccc(OC)c4)nn23)CC1 -3.9e-05
CCN(CCNC(=O)C1CCN(S(C)(=O)=O)CC1)c1ccccc1 -3e-05
CCN(CC)S(=O)(=O)c1ccc2c(c1)nc(SCC(=O)NC1CC1)n2-c1ccccc1OC -7.2e-06
CCCOC(=O)c1[nH]c2c(c1C)C(=O)CC(c1ccc(OC)c(OC)c1)C2 (stereo not given) 8.6e-06

What follows are compounds tested against Alpha-2C adrenergic receptor (Homo sapiens) (UniProt P18825) (assay: modulators of alpha2C/GIRK thallium flux, primary screen, cell-based, HEK293 alpha2C/GIRK1/2 (AID 624;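 active = fluorescence slope after compound addition differing from the mean of all screened samples at 99.7% confidence, in either direction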;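 note: slope of fluorescence ratio to pre-addition baseline per second over 15 to 24 s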)). Conditions: thallium flux BTC fluorescence, at 10 µM, actives lie on both sides.
Sequence of Alpha-2C adrenergic receptor (Homo sapiens) (P18825 whole entry, looked up): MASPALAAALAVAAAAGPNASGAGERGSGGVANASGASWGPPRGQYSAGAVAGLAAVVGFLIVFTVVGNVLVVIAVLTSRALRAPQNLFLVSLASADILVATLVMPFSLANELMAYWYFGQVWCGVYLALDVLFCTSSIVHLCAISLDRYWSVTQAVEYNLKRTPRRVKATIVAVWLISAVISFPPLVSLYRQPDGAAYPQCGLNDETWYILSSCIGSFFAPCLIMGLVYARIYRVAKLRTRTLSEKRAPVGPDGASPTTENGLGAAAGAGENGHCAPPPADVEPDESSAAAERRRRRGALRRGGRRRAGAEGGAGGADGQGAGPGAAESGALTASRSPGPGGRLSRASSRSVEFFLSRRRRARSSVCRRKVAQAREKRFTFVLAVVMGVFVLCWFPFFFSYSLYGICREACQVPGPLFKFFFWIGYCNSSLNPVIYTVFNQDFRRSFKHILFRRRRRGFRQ

slope, inactive:
C/C(Nc1cccc(F)c1)=C(/C#N)C(N)=O 0.00545
Cc1cc(C(F)(F)F)nc(SCC(=O)NC2=NC(=O)C(C)S2)n1 (stereo not given) 0.00515
Cn1c(CCNC(=O)c2ccco2)nc2cc(NC(=O)C3CCCCC3)ccc21 0.00612
Cc1nn(C(=O)c2ccc3c(c2)OCO3)c(N)c1-c1ccccc1 0.00618
Cc1c(C)[n+](=O)c2c(n1[O-])CCCCC2 0.00652
Cc1cc(C(=O)CSc2nc3ccccc3[nH]2)c(C)n1C 0.00445
COc1ccc(C(=O)NCCn2ccc3ccccc32)c(OC)c1 0.00591
O=C(CCSc1nccn1Cc1ccccc1)N1CCOCC1 0.00524
c1ccc(Cn2nnc3c(N4CCCCCC4)ncnc32)cc1 0.0062
O=C(Nc1ccc(NC(=O)c2ccco2)nc1)c1cccnc1 0.00492
COc1ccc(-c2noc(COc3ccc(C)c(C)c3)n2)cc1OC 0.00562
Nc1ncnc(Nc2ccccc2C(F)(F)F)n1 0.00593
O=C(COc1ccccc1Cl)NCc1ccco1 0.00673
COC(=O)c1ccccc1NC1c2ccccc2C(=O)N1c1cccnc1 (stereo not given) 0.00566
Cc1ccc2cc(C#N)c(NCCCNC(=O)C3CCCO3)nc2c1 (stereo not given) 0.00509
Cc1nnc(NC(=O)c2ccco2)s1 0.00691
CCCCC(CC)CNC(=O)C1CCCN(S(=O)(=O)c2cnc[nH]2)C1 (stereo not given) 0.00613
CC(C)CNC(=O)c1ccccc1NC(=O)c1ccc(CN2CCOCC2)cc1 0.00594
O=C(NCC(c1cccnc1)N1CCN(c2ccc(F)cc2)CC1)c1ccc(F)cc1 (stereo not given) 0.00545
CCOC(=O)N1CCN(C(=O)COc2ccc(S(=O)(=O)NC3CCCCC3)cc2C)CC1 0.00446
O=C(OCC#CCSc1nc2ccccc2s1)c1ccco1 0.00607
COC(=O)c1cccc(NC(=O)CSc2nnc(COc3ccc(C#N)cc3)n2-c2ccccc2)c1 0.00802
Cc1ccc2c(c1)C(O)(CC(=O)c1ccc3c(c1)OCO3)C(=O)N2 (stereo not given) 0.00523
Cc1ccc(NCC(O)C(O)C(O)CO)cc1C (stereo not given) 0.00562
CCCc1nc(NCc2ccncc2)c2nnn(Cc3ccccc3F)c2n1 0.00544
CCCC1c2ccc(C)n2CCN1C(=O)Nc1ccccc1Cl (stereo not given) 0.0054
CCCCC(O)(C(NC=O)C(=O)OC)C(F)(F)F (stereo not given) 0.00464
O=C1c2ccccc2C(Nc2cccnc2)N1Cc1ccccc1Cl (stereo not given) 0.00424
CC(Sc1nnnn1C)C(=O)Nc1ccc(Oc2ccccc2)cc1 (stereo not given) 0.00778
COc1ccccc1NC(=O)CSc1nnnn1-c1ccc2c(c1)OCO2 0.00668
COc1ccc(C(=O)N2CCSC2=S)cc1OC 0.00338
CCN(Cc1ccccc1)C(c1ccncc1)c1nnnn1C(C)(C)C (stereo not given) 0.0048
CC(C)CCNC(=O)C1CCN(C(=O)N(C)C)CC1 0.00555
CN1CCN(CC(=O)N2c3ccccc3C(C)(c3ccccc3)CC2(C)C)CC1 (stereo not given) 0.00483
O=C(Nc1ccccc1N1CCOCC1)c1ccc2ccccc2n1 0.00386
CCOC(=O)N1CCN(c2cc(=O)n(-c3ccccc3Cl)c(=O)[nH]2)CC1 0.00703
COCCN1CCN(c2c(C)c(C)nc3cc(-c4cccc(OC)c4)nn23)CC1 0.0105
CCN(CCNC(=O)C1CCN(S(C)(=O)=O)CC1)c1ccccc1 0.00548
CCN(CC)S(=O)(=O)c1ccc2c(c1)nc(SCC(=O)NC1CC1)n2-c1ccccc1OC 0.00577
CCCOC(=O)c1[nH]c2c(c1C)C(=O)CC(c1ccc(OC)c(OC)c1)C2 (stereo not given) 0.00378
